From PubChem
A selection: hits, their analogues and other compounds. The true share with any hit is near 5.8%.
PINK1 modulator = modulators of PINK1 expression; PINK1 immunofluorescence, high-content cytometry, 24 h; Potency, µM (titrated, usually from 76.6 µM), without a hit: at the top dose activation (PINK1 increase), usual class: activators; actives 0.2% (n = 410,000); AID 624263; active = well fitted activation curve with a large enough effect; inconclusive = small, poorly fitted or top-dose-only effect; cell line not stated here; also: % of control where 0% means no effect; nearly all actives have a fitted effect of over 65% in size
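Stable cell line, 250 cells/well, 12 h attachment; compounds pinned at 5 concentrations, 24 h; CCCP control. Fixed with nuclear dye, primary antibodies 12 h at 10 degrees C, secondary plus cell stain; laser-scanning cytometer read.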
MCF10A rereplic = induces DNA re-replication in MCF 10a normal breast cells. MCF 10A DNA re-replication, Hoechst nuclear intensity, 48 h. Potency, µM (titrated, usually from 46.1 µM), for inactives: at the top dose activity, positive = re-replication, actives largely listed as activators. actives 2.9% (n = 350,000). AID 624296; also: % of control where 0% means no effect; nearly all actives have a fitted effect of over 50% in size
KB-V1 MDR tox = kills drug-selected multidrug resistant KB-V1 cells; KB-V1 MDR cells viability, CellTiter-Glo, 72 h; AID 1347076; actives 3.4% (n = 400,000); Potency, µM (doses to about 46.1 µM), hits mostly cytotoxic; also: % is scaled to controls: 0 for no effect and ±100 for the full control effect; nearly all actives have a fitted effect of over 60% in size
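Luminescent ATP read-out (CellTiter-Glo, 10 min) measures survival of drug-selected KB-V1 MDR cells after 72 h, 37 degrees C compound exposure. Medium: phenol-red-free DMEM, 10% FBS. Values from fitted concentration-response curves.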
12-LOX inh = inhibitors of human 12S-lipoxygenase ALOX12. P18054. purified 12hLO, xylenol orange hydroperoxide absorbance. Potency, µM (series often up to 108 µM), without a hit: top-dose activity change, negative = inhibition, most hits filed as inhibitors. actives 1.1% (n = 580,000); also: % is scaled to controls: 0 for no effect and ±100 for the full control effect
Target sequence (P18054 whole entry, looked up): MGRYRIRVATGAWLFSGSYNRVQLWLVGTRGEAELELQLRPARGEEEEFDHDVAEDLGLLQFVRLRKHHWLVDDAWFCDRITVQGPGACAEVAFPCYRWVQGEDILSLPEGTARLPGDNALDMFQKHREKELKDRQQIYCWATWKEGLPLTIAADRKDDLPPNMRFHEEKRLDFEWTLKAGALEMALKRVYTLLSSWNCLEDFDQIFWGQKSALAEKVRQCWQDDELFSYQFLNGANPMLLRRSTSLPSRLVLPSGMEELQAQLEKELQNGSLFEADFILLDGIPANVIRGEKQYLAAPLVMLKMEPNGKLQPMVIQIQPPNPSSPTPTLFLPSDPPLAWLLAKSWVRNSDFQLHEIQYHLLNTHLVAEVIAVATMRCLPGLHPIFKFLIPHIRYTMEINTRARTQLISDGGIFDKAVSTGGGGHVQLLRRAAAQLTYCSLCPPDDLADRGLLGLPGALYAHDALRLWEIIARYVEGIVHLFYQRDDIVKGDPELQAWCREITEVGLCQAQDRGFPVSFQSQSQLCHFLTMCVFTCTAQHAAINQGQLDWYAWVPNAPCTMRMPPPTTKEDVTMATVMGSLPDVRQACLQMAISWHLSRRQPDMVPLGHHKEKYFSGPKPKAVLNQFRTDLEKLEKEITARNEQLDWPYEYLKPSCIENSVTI
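Hydroperoxide product was detected by ferrous iron/xylenol orange as the 573 to 405 nm absorbance ratio. Arachidonic acid at 40 uM (final) was turned over for 30 min at room temperature by 150 nM human 12hLO, pH 7.0 Hepes buffer, after 15 min compound preincubation.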
SW480 rereplic = induces DNA re-replication in SW480 colon adenocarcinoma cells; SW480 DNA re-replication, Hoechst DNA content imaging, 48 h; actives 1.8% (n = 340,000); Potency, µM (doses to about 46.1 µM), inactives show at the top dose re-replication activation, usual class: activators; AID 624297; also: % of control where 0% means no effect; nearly all actives have a fitted effect of over 55% in size
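Hoechst fluorescence of nuclei (405 nm excitation, 500-530 nm emission) measured by plate-scanning imager after 48 hr compound exposure at 37 C; re-replication scored as increased number of nuclei with elevated intensity.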
KB-3-1 cytotox = kills parental KB-3-1 adenocarcinoma cells | KB-3-1 viability, CellTiter-Glo ATP luminescence, 72 h | Potency, µM (doses to about 46.1 µM), hits mostly cytotoxic | actives 1.4% (n = 400,000) | AID 1347075; also: % is scaled to controls: 0 for no effect and ±100 for the full control effect; nearly all actives have a fitted effect of over 60% in size
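Parental KB-3-1 viability, qHTS format: 72 h compound exposure, 37 °C; CellTiter-Glo; media-only wells and DMSO plates as controls; concentration-effect fits on corrected data.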
Active calls of the source: *; i = inactive; ? = inconclusive; . = no result shown; [ ] = dose if it differs, or a comment. Unless noted, calls follow the shape of the dose curve; as a rule, active = well fitted curve in the direction sought with a large enough effect; inconclusive = small, poorly fitted or top-dose-only effect, or another doubt; inactive = no such curve, though single readings can be large; an effect the other way counts as inactive or inconclusive. Potency is read from the fitted curve at half-maximal effect.

SMILES | PINK1 modulator | MCF10A rereplic | KB-V1 MDR tox | 12-LOX inh | SW480 rereplic | KB-3-1 cytotox
COc1ccc(NC(=O)CSc2nc3ccccc3nc2N2CCCC2)cc1Cl | 4.0% | 23.1µM* | i | 28.7% | 9.5% | i
CCN(c1ccccc1)S(=O)(=O)c1ccc(-c2cc(C)no2)s1 | 7.2% | . | i | -0.4% | . | ?
COC(=O)c1sc2ccccc2c1-n1cccc1C(=O)C(=O)Nc1ccccc1 | 8.9% | 22.4% | i | 28.7% | 6.8% | ?
N#CCCCCS(=O)(=O)c1ccc2c(c1)OCCO2 | . | . | . | -50.5% | . | .
Cc1ccc(-c2cc(C(=O)NCCCN3CCOCC3)c3ccc(Cl)c(C)c3n2)cc1 | -0.6% | ? | i | -27.6% | 20.6µM* | i
CCc1ccc(NC(=O)c2ccc3c(c2)N(CC)C2CCCCN2C3=O)cc1 (centres undefined) | . | . | . | 13.1% | . | .
CC(=O)Nc1nc(COc2ccccc2)cs1 | 6.6%[38.3 µM] | 4.9% | i | -15.3% | -7.3% | i
CCN(CC)CCOc1ccc2nc(N(C)C)sc2c1 | -2.0% | 9.1% | i | 0.0% | -4.6% | i
C=CCn1c(Cc2cccs2)nnc1SCC(=O)Nc1ccc(OC)c(OC)c1 | -3.1% | 0.0% | 23.1µM* | 1.9% | -6.3% | i
COc1cc(OC)cc(-c2cc3nc(C)c(CCC(=O)O)c(C)n3n2)c1 | 3.4% | 18.4µM* | i | ? | 0.1% | i
CCn1nc(C(=O)NNC(=O)c2ccc(OC(F)F)cc2)c2ccccc2c1=O | -0.6% | -2.3% | 16.4µM* | 17.7% | -2.0% | ?
CCc1noc(-c2ccn3c(CNC(=O)c4ccccc4Cl)nnc3c2)n1 | . | . | . | 12.8% | . | .
COc1cc2c(cc1OC)C(c1cc(C)ccc1C)CC(=O)N2 (centres undefined) | 3.7% | 0.651µM* | ? | 17.2% | -0.1% | i
Cc1ccc(N2C(=O)c3n[nH]c(C)c3C2c2ccccc2Cl)cc1 (centres undefined) | 6.3% | . | ? | -9.2% | . | i
C/C(=N\NC(=O)CN1CCOCC1)C(C)(C)C | 10µM* | ? | i | 13.5% | -6.7% | i
O=C(COc1ccc(Br)cc1Br)NC1CCCC1 | -0.3% | -5.6% | i | -3.1% | ? | i
COc1ccc(CCNC(=O)C(C(C)C)N2Cc3ccccc3C2=O)c(OC)c1OC (centres undefined) | . | . | . | 36.8% | . | .
Cc1c(Br)c([N+](=O)[O-])nn1CCCC(=O)Nc1sc2c(c1C(N)=O)CCC(C)C2 (centres undefined) | 23.3% | -24.6% | 8.2µM* | -3.8% | -53.6% | ?
Cc1ccc(C(C)NC(=O)CSc2ccc(S(=O)(=O)N3CCOCC3)cn2)cc1C (centres undefined) | 0.6% | 13.8% | 18.4µM* | ? | 3.0% | i
c1ccc(C(CN2CCOCC2)c2ccccc2)cc1 | -3.4%[38.3 µM] | -0.8% | ? | ? | -4.1% | i
CCCOc1ccccc1C1CC(=O)NC(C)=C1C(=O)OCC(C)C (centres undefined) | 7.7% | 16.8% | ? | ? | 16.1% | i
Cc1cc(NC(=O)COC(=O)C2(c3ccccc3)CC2)no1 | . | . | . | -25.1% | . | .
CCOC(=O)c1nn(-c2ccccc2)c(=O)c2c(N)scc12 | 2.3% | 5.2% | i | 35.5µM* | -5.3% | ?
CCOc1ccc(S(=O)(=O)N2CCc3ccccc3C2)cc1 | -1.1% | 1.4% | i | 10.4% | -1.2%[9.22 µM] | i
COc1ccc(C2C(C#N)=C(N)N(c3sc4c(c3C#N)CCCC4)C3=C2C(=O)CC(C)(C)C3)cc1 (centres undefined) | 6.9% | 20.3% | 5.8µM* | . | 3.9% | i
CCCN(C(=O)c1cc(S(=O)(=O)N2CCN(CC)CC2)ccc1Cl)C1CCS(=O)(=O)C1 (centres undefined) | 4.1% | -5.2% | i | ? | -3.6% | i
COc1ccccc1CNc1nc(-c2ccco2)nn1S(=O)(=O)c1ccccc1 | . | . | . | -13.2% | . | .
CCN(CC(=O)Nc1ccc(NC(C)=O)cc1)C(=O)/C=C/c1cn(-c2ccccc2)nc1-c1cccs1 | 6.5% | ? | i | -16.6% | 5.1% | i
